# From PubChem
# DNA FID counter – compounds displacing fluorescent DNA intercalator, primary screen, artefact control for HCV NS3 helicase inhibitor project, biochemical, FID fluorescence. inhibition, % at 7.9 µM. 290,000 tested, 0.17% active. DNA fluorescent intercalator displacement. AID 1845, 2009; in the data active = inhibition above about 37%;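 note: 0% = vehicle and 100% = reference compound; higher means more ethidium bromide displaced from hairpin DNA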
# MEKK2 mut-MEK5 – MEK5 binding signal on mutant MEKK2 PB1, primary screen, biochemical, multiplex bead flow cytometry, Alexa488-MEK5 | percent response, % at 10 µM | AID 1530, 2009 | 290,000 tested, 0.35% active | Alexa488-MEK5 binding to MEKK2 mutant; in the data active = percent response above about 24%, passing the limit was not always enough
# MEKK3 PB1 HTS – modulators of MEKK3-MEK5 PB1 binding, primary screen, biochemical, wildtype MEKK3, multiplex bead flow cytometry, Alexa488-MEK5 | bead-based flow cytometry, Alexa488-MEK5 binding to MEKK3; actives lie on both sides; 0 = blocked by unlabeled MEK5, 100 = vehicle | Mitogen-activated protein kinase kinase kinase 3 (Homo sapiens), Q99759 | 290,000 tested, 1.4% active | binding response (% of control), % at 10 µM | AID 1529, 2009;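 active = binding response more than 3 SD above or below the average of its plate-row segment, actives on both sides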;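 note: Alexa488 bead fluorescence after subtracting the streptavidin-only scavenger bead signal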
# Target sequence (Q99759 whole entry, looked up): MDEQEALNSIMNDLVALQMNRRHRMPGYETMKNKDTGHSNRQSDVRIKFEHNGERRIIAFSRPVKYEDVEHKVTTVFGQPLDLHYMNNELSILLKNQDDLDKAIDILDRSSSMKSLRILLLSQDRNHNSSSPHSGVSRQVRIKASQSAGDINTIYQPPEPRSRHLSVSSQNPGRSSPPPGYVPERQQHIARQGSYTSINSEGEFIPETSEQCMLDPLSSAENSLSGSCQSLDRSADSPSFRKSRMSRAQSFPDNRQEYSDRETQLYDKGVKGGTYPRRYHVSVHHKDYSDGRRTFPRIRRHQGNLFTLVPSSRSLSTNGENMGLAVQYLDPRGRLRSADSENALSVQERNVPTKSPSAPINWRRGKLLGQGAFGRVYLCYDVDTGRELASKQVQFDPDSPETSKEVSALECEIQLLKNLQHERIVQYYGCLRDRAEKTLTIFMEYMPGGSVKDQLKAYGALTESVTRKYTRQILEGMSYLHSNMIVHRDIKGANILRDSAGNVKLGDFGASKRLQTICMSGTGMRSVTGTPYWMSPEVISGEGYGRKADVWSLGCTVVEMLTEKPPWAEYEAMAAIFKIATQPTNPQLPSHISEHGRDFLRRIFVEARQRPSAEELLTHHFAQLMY
# MEKK2wt PB1 HTS – modulators of MEK5 binding to wildtype MEKK2, primary screen, biochemical, multiplex bead flow cytometry, Alexa488-MEK5 | 290,000 tested, 1.1% active | AID 1531, 2009 | binding response (% of control), % at 10 µM | Alexa488-MEK5 binding to MEKK2 WT; actives lie on both sides | Mitogen-activated protein kinase kinase kinase 2 (Homo sapiens), Q9Y2U5; in the data active = binding response below about 67% or above about 130%
# dFosB act – activators of delta FosB homodimer, primary screen, biochemical, fluorescence polarization, TAMRA-CDK5 oligo, single point | 340,000 tested, 0.99% active | activation, % at 25 µM | purified delta FosB; percent of positive-control signal above neutral wells | Protein FosB (Mus musculus), P13346;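 active = mean activation above about 17%, with every replicate also reaching it, limit read from the data, passing the limit was not always enough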
# MEKK2wt confirm – modulators of MEK5 binding to wildtype MEKK2, confirmation, biochemical, single concentration, multiplex bead flow cytometry; shares compounds with MEKK3 PB1 HTS; Alexa488-MEK5 binding to MEKK2 WT; actives lie on both sides; binding response (% of control), % at 10 µM; 5,900 tested, 2.4% active; AID 1892, 2009; in the data active = binding response below about 16% or above about 210%; inactive = in between
# MEKK2mut-MEK5 – mutant MEKK2 PB1-MEK5 binding signal retest – biochemical, single concentration, multiplex bead flow cytometry, confirmation | shares compounds with MEKK3 PB1 HTS | Alexa488-MEK5 binding to MEKK2 mutant | percent response, % at 10 µM | 5,900 tested, 2% active | AID 1893, 2009; in the data active = percent response mostly above about 71%, no sharp cut-off; inactive = mostly below about 38%;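 note: higher means compound restores mutant binding toward wildtype level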
# MEKK3 confirm – MEKK3 wild-type PB1 binding to MEK5, inhibitors, confirmation, biochemical, bead multiplex flow cytometry, single concentration, wildtype. shares compounds with MEKK3 PB1 HTS. Alexa488-MEK5 binding to MEKK3; active compounds read low. binding response (% of control), % at 10 µM. 5,900 tested, 1.8% active. AID 1894, 2009;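 active = binding response below 72% of control, or above a set upper limit, though filed actives all read lower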;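 note: 100% = DMSO only wells and 0% = binding blocked by excess unlabeled MEK5; lower values mean stronger disruption of MEK5 binding to MEKK3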
# Starred values were filed as active, the others as inactive; . = no result given; [ ] = another dose, or the depositor's remark. Shown are actives, neighbours in structure and some others; about 2.9% of the full set was active somewhere.
SMILES,DNA FID counter,MEKK2 mut-MEK5,MEKK3 PB1 HTS,MEKK2wt PB1 HTS,dFosB act,MEKK2wt confirm,MEKK2mut-MEK5,MEKK3 confirm
C=CCn1c(O)c(C=NCCN(C)C)c(=O)[nH]c1=O,5.8,.,.,.,3.1,.,.,.
CN(C(=O)Oc1ccc([N+](=O)[O-])cc1)c1ccccc1,-1.2,-1.0,73.0*[inhibitor],95.0,-4.9,97.0,-4.0,101.0
c1ccc(CC(NCc2ccco2)c2ccccc2)cc1 (stereo not drawn),3.3,0.0,129.0*,112.0,0.2,103.0,6.0,103.0
O=C1NC(=O)N(C2CCCCC2)C(=O)C1C1c2ccccc2C(=O)N1Cc1ccccc1 (stereo not drawn),-14.2,-12.0,76.0*[inhibitor],87.0,-1.2,108.0,4.0,106.0
Cn1cccc1/C=C1/C(=O)NC(=O)N(Cc2ccc(F)cc2)C1=O,-11.1,0.0,101.0,93.0,-9.7,.,.,.
O=C1NC(=O)C(CCc2ccncc2)(CCc2ccncc2)C(=O)N1C1CCCCC1,-30.8,-14.0,94.0,87.0,-12.4,.,.,.
CN(C)CCN=Cc1c(O)n(-c2cccc(C(F)(F)F)c2)c(=O)[nH]c1=O,-5.5,-20.0,2.0*[inhibitor],-2.0*[inhibitor],-4.9,98.0,4.0,101.0
CC(=O)N1N=C2C3CCN(CC3)C2C1c1ccccc1 (stereo not drawn),-3.7,-21.0,1.0*[inhibitor],-2.0*[inhibitor],4.2,99.0,1.0,104.0
COc1cc2c3cc1Oc1cc(ccc1O)C[C@@H]1c4c(cc(OC)c(O)c4Oc4ccc(cc4)C[C@H]3N(C)CC2)CCN1C,26.2,10.0,107.0,134.0*,13.1,118.0,8.0,97.0
CC(C)(C)n1cc(C(=O)c2ccc3ccccc3c2O)cn1,-4.0,-2.0,129.0*,100.0,0.9,103.0,-1.0,100.0
ClCCN1CCN(c2ccnc3cc(Cl)ccc23)CC1,19.0,20.0,107.0,154.0*,2.5,112.0,9.0,104.0
CCC(N)Cc1c[nH]c2ccccc12 (stereo not drawn),-4.1,-7.0,64.0*[inhibitor],74.0,2.0,103.0,2.0,100.0
Cc1c2ccncc2c(C)c2c1[nH]c1ccccc12,53.8*,28.0*,72.0*[inhibitor],201.0*,54.9*,195.0,58.0,105.0
Cc1ccc(N(C)C(=O)Oc2cccc3cccnc23)cc1,-24.5,13.0,108.0,111.0,3.5,.,.,.
CC(C)COc1ccc(C2(C#N)CC[N+](C)(C)CC2)cc1,4.0,-17.0,80.0*[inhibitor],85.0,-2.8,100.0,2.0,101.0
O=c1[nH]c(=O)n(-c2cccc3ccccc23)c(O)c1/C=N/N1CCCCC1c1cccnc1 (stereo not drawn),-21.1,0.0,134.0*,106.0,-2.8,102.0,-2.0,102.0
CN1CCc2cc3c(cc2C1)OCO3,.,.,.,.,0.3,.,.,.
CC[N+](CC)(CC#CCO)CC#Cc1ccccc1,0.5,17.0,105.0,131.0,1.3,.,.,.
C=C1C/C(=C/C)C(=O)O[C@@H]2CCN3CC=C(COC(=O)[C@]1(C)O)[C@H]23,-3.8,5.0,103.0,104.0,-1.3,.,.,.
COc1ccc(CNCCc2c(C)[nH]c3ccc(OC(F)(F)F)cc23)c(OC)c1,28.1,19.0,95.0,139.0*,-7.7,144.0,18.0,104.0
CNC(=S)N1CC2CC(C1)c1cccc(=O)n1C2 (stereo not drawn),-6.0,-1.0,107.0,100.0,-1.3,.,.,.
CC/C(=N\Nc1cccc2ccccc12)c1c(O)[nH]c(=O)[nH]c1=O,-3.1,3.0,97.0,36.0*[inhibitor],-14.5,89.0,-14.0,95.0
CC(C)CCNC(=O)c1c(N)n(CC2CCCO2)c2nc3ccccc3nc12 (stereo not drawn),-5.3,-5.0,101.0,97.0,-11.7,.,.,.
CC(NCc1cccc(Cl)c1Cl)C(O)c1ccccc1 (stereo not drawn),7.6,5.0,102.0,43.0*[inhibitor],1.7,103.0,2.0,104.0
OCC[n+]1c2ccccc2nc2ccc(N3CCOCC3)cc21,31.6,-14.0,79.0,86.0,.,.,.,.
SMILES,DNA FID counter,MEKK2 mut-MEK5,MEKK3 PB1 HTS,MEKK2wt PB1 HTS,dFosB act,MEKK2wt confirm,MEKK2mut-MEK5,MEKK3 confirm
Cc1[nH]c2ccccc2c1C(=O)C(=O)N1CCC2(CC1)OCCO2,-3.9,2.0,104.0,104.0,-3.7,.,.,.
O=C1CN(O)C(c2ccccc2Cl)=c2cc(Br)ccc2=N1,-6.2,5.0,105.0,102.0,-5.1,.,.,.
CNCCc1c[nH]c2ccccc12,-0.4,3.0,111.0,106.0,.,.,.,.
COc1ccc(C2(C#N)CCN(C)CC2)cc1,9.2,-3.0,92.0,94.0,0.1,.,.,.
COc1cccc(NP(=O)(Oc2ccccc2Cl)Oc2ccccc2Cl)c1,-16.6,1.0,137.0*,109.0,-10.5,101.0,-7.0,104.0
COc1cc2c3cc1Oc1c(OC)c(OC)cc4c1[C@H](Cc1ccc(cc1)Oc1cc(ccc1O)C[C@H]3N(C)CC2)N(C)CC4,.,.,.,.,13.8,.,.,.
C/C=C1/C[N+]2(C)CCC34C(=C(C=O)[C@H]1C[C@@H]32)Nc1ccccc14 (stereo partly drawn),.,.,.,.,1.2,.,.,.
CN1CC[C@@H](c2ccc(F)cc2)[C@H](COc2ccc3c(c2)OCO3)C1,.,4.0,100.0,121.0,.,.,.,.
COc1cc(OC)c(OC)cc1CNCCc1cccc(F)c1,4.6,10.0,104.0,103.0,-9.3,.,.,.
Cn1cccc1/C=C1/C(=O)NC(=S)N(Cc2ccc(F)cc2)C1=O,-8.6,-19.0,88.0,56.0*[inhibitor],-16.5,98.0,0.0,98.0
CC/C(=N\Nc1ccccc1)c1c(O)[nH]c(=O)[nH]c1=O,-0.3,-10.0,94.0,94.0,1.0,.,.,.
CCc1c(C)nc(N)nc1N1N=C1SCCOc1ccccc1,-7.4,-7.0,97.0,96.0,-4.9,.,.,.
CCC(C)NC(=O)c1c(N)n(CC2CCCO2)c2nc3ccccc3nc12 (stereo not drawn),-6.1,-3.0,82.0*[inhibitor],86.0,-20.9,100.0,-2.0,102.0
COc1ccc(CNCCc2cccc(F)c2)c2ccccc12,30.4,16.0,113.0,151.0*,.,117.0,10.0,103.0
CN1c2ccc([N+](=O)[O-])cc2CC2(C(=O)NC(=O)NC2=O)C1c1ccccc1 (stereo not drawn),3.8,3.0,134.0*,104.0,-3.4,96.0,-1.0,99.0
